Bioassay records: PubChem, National Center for Advancing Translational Sciences (NCATS)
Shiga inhibitor – A qHTS for Small Molecule Inhibitors of Shiga Toxin; Vero cells, Shiga toxin protein synthesis inhibition reporter; inhibition, % at 38.7 µM; 9.2% of 290,000 active; AID 2315, 2010; in the data active = inhibition mostly above about 28%, no sharp cut-off; inactive = mostly below about 43%
Pf growth 96h – Primary qHTS for delayed death inhibitors of the malarial parasite plastid, 96 hour incubation. P. falciparum luciferase reporter growth, 96 h. Potency, µM (highest dose often 28.7 µM), usual class: inhibitors. 6.9% of 320,000 active. AID 504834, 2011
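P. falciparum expressing integrated firefly luciferase grown in erythrocytes (2% hematocrit, 0.05% parasitemia final) with compounds for 96 hours at 37 C, 5% CO2. Growth inhibition read as loss of luminescence after adding luciferase detection reagent.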
Pf growth 48h – Primary qHTS for delayed death inhibitors of the malarial parasite plastid, 48 hour incubation; P. falciparum luciferase growth in erythrocytes, 48 h; Potency, µM (doses to about 28.7 µM), usual class: inhibitors; 5.9% of 310,000 active
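Luminescence readout; reporter = integrated firefly luciferase in P. falciparum. RBC culture at 2% hematocrit, 0.1% parasitemia final, 37 C/5% CO2; decreased signal taken as growth inhibition.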
Cycloheximide cs – Cycloheximide Counterscreen for Small Molecule Inhibitors of Shiga Toxin. 12% of 300,000 active. cell reporter, cycloheximide protein synthesis inhibition counterscreen. AID 2314, 2010. max response, %; in the data active = max response mostly above about 13%, no sharp cut-off; inactive = mostly below about 14%; note: read at 38.3 µM for the half of the compounds with a filed dose
Of the large screens only hits and unclear results are named; the others gave an inactive call. In the library only some 21% were active in any assay of this set; here they are far more common. Unless noted, calls come from the whole dose curve; as a rule, active = well fitted inhibition curve with a large enough effect; inconclusive = small, poorly fitted or top-dose-only effect, or another doubt; inactive = no such curve, though single readings can be large or run the other way.

CCc1noc(C)c1C(=O)N(CC(C)C)c1c(N)n(Cc2ccccc2)c(=O)[nH]c1=O	none (no result: Shiga inhibitor, Cycloheximide cs)
Cc1[nH]c2ccccc2c1C(=O)C(C)OC(=O)c1ccc(NC(=O)CC#N)cc1 (stereo not drawn)	Pf growth 96h 3.29µM, Pf growth 48h 3.7µM (no result: Shiga inhibitor, Cycloheximide cs)
Cc1ccc(C)c(CNS(=O)(=O)c2c(C)[nH]c(C)c2C(=O)N2CCCCC2)c1	none
CC(=O)N1[C@H](C)C=C[C@]1(Cc1ccccc1)C(=O)O	Pf growth 96h inconclusive
CCC(=O)Nc1cccc(-n2nnnc2SCC(=O)NCc2ccco2)c1	Pf growth 96h inconclusive
Cc1c(Br)c([N+](=O)[O-])nn1CC(=O)Nc1sc2c(c1C(=O)OC(C)C)CCCC2	Shiga inhibitor 123, Pf growth 48h inconclusive
O=c1cc(-c2ccccc2Cl)oc2c([N+](=O)[O-])ccc(O)c12	none (no result: Pf growth 96h, Pf growth 48h)
COc1cc(C(=O)N2CCN(S(=O)(=O)c3cccc(F)c3)CC2)ccc1OCC(=O)N1CCOCC1	none (no result: Shiga inhibitor, Cycloheximide cs)
COc1ccc2[nH]c(=O)c(CN(CC3CCCO3)S(=O)(=O)c3ccccc3F)cc2c1 (stereo not drawn)	none
Cc1ccc(S(=O)(=O)Cc2ccc(C(=O)N3CCc4ccccc4C3)o2)cc1	Pf growth 96h 13µM (no result: Pf growth 48h)
O=C(COc1ccc2c(-c3ccccc3)cc(=O)oc2c1)Nc1cccnc1	Pf growth 48h inconclusive
COc1ccc(/C=C/C(=O)Nc2cc(F)ccc2C)cc1S(=O)(=O)N1CCOCC1	Pf growth 96h inconclusive, Pf growth 48h 14.7µM
CC(C)c1ccc(OCCCCCN2CCOCC2)cc1	Shiga inhibitor 116, Cycloheximide cs 54
CN(C)/C=C1\N=C(c2ccc(Cl)cc2Cl)OC1=O	Cycloheximide cs 21 (no result: Pf growth 96h, Pf growth 48h)
Nc1cccc(-c2cn3cc(C(F)(F)F)cc(Cl)c3n2)c1	Shiga inhibitor 64, Cycloheximide cs 36
COc1ccccc1CNC(=O)c1ccc(NC2=NC3CS(=O)(=O)CC3S2)cc1 (stereo not drawn)	Pf growth 96h 12µM
CCCNC(=O)COC(=O)c1[nH]c(C)c(C(=O)OCC)c1C	none (no result: Pf growth 48h)
COc1ccccc1-n1cc(-c2ccc([N+](=O)[O-])cc2)[nH]c1=S	none
COc1ccc(CCn2c(C)nc3c(c(=O)c4ccccc4n3C)c2=O)cc1	Pf growth 96h 4.65µM, Pf growth 48h inconclusive
CC#CC(=O)N1CCC(n2nccc2NC(=O)c2ccc3c(c2)OCO3)CC1	Shiga inhibitor 72, Pf growth 96h inconclusive, Cycloheximide cs 23
Cc1cccc(C(=O)Nc2ccc(C(=O)/C=C/c3cccnc3)cc2)c1	Cycloheximide cs 23.7
COc1cccc(/C=N/NC(N)=S)c1OCc1cccc(Cl)c1	Pf growth 96h 3.7µM, Pf growth 48h 11.7µM
Cc1ccc(-c2csc(N(CC3CCCO3)C(=O)c3ccco3)n2)cc1 (stereo not drawn)	Shiga inhibitor 40, Pf growth 96h inconclusive, Pf growth 48h inconclusive, Cycloheximide cs 23
O=C(Oc1ccc(Cl)c2cccnc12)c1cccc([N+](=O)[O-])c1	Pf growth 48h inconclusive
CC(C)=CCC/C(C)=C/CCC(C)NCCN1CCNCC1 (stereo not drawn)	Pf growth 96h inconclusive, Pf growth 48h 13µM
c1cncc(-c2nnc(-c3cccnc3)nn2)c1	Pf growth 96h inconclusive, Pf growth 48h 2.6µM
C/C(=N/NC(=O)c1ccncc1)c1ccccc1	none (no result: Shiga inhibitor)
CSc1ccc(C(=O)C2CCCN(C(=O)c3ccc4c(c3)no[n+]4[O-])C2)cc1 (stereo not drawn)	none
Cn1c(NC(=O)c2ccccc2F)c(-c2cccs2)c(=O)c2ccccc21	none
CCC(=O)N(C)CCc1cc2c(c(OC)c1/C=N/NC(=O)[C@H]1C[C@@H]1c1ccccc1)OCO2	Pf growth 96h inconclusive, Pf growth 48h inconclusive
COc1ccc2cc(-c3[nH]ncc3CN3C[C@@H]4CCC[C@H]3C4)ccc2c1	Pf growth 96h inconclusive, Cycloheximide cs 32.0
CC(C)n1c(SCC(=O)Nc2nncs2)nnc1-c1ccco1	Pf growth 96h inconclusive
CCn1c(=O)n(C2=C(CO)CN(CC3CCCCCCC3)CC2)c2ccccc21	none (no result: Pf growth 96h, Pf growth 48h)
Nc1nc(Br)c2c(F)cccc2c1-c1ccc(Cl)cc1	Pf growth 96h 13.1µM, Pf growth 48h inconclusive
S=C(Nc1ccc(Oc2ccccc2)cc1)N1CCOCC1	Pf growth 96h 1.17µM, Cycloheximide cs 12.3
CCOc1cc(C(=O)N2CCN(C/C=C/c3ccccc3)CC2)cc(OCC)c1OCC	Pf growth 96h 5.22µM (no result: Pf growth 48h)
CCCN1CCC(=O)N([C@H](CSc2ccc(C)cc2)Cc2ccccc2)CC1	Pf growth 96h 5.9µM, Pf growth 48h 9.3µM
CCc1ccc(CCN2C(=O)c3ccccc3C2=O)nc1	Cycloheximide cs 25
[O-][n+]1c2c(c3c4non(O)c4ccc31)CCCC2	Pf growth 96h 12µM (no result: Pf growth 48h)
O=C(/C=C/c1ccc(F)cc1)NCCC1=CCCCC1	Shiga inhibitor 117.4, Cycloheximide cs 33.3
O=C(NCC1CC1)c1ccc(Nc2nc3ccc(Br)cc3[nH]2)cc1	Pf growth 96h 12µM, Pf growth 48h inconclusive
O=C(NCc1cccc(C(F)(F)F)c1)C1CC(c2ccccc2[N+](=O)[O-])=NO1 (stereo not drawn)	none
CN(C)C(=O)C#Cc1ccccc1	none
COc1ccc2c(c1)CCc1c(C(=O)N3CCOCC3)noc1-2	Shiga inhibitor 74.0, Cycloheximide cs 31.1 (no result: Pf growth 96h)
CCOC(=O)Cc1csc(NC(=O)c2ccc(N3CCOCC3)cc2[N+](=O)[O-])n1	none (no result: Shiga inhibitor, Cycloheximide cs)
Cc1ccc(-c2nnc(COC(=O)c3cccs3)o2)cc1	Shiga inhibitor 80, Cycloheximide cs 54
COC(c1ccccc1)c1nnc(CCC(=O)NCCC(C)C)o1 (stereo not drawn)	none
O=C(Nc1ccccc1-c1ccccc1)c1cccc([N+](=O)[O-])c1	Shiga inhibitor 121.7, Pf growth 96h 9.28µM, Pf growth 48h inconclusive, Cycloheximide cs 30.8
Cc1ccc(NC(=O)NCc2cccn2C)cc1C	Shiga inhibitor 59, Cycloheximide cs 18
Cc1cccc(C)c1NC(=O)CN1C(=O)COc2ccccc21	Pf growth 96h inconclusive (no result: Shiga inhibitor)
Cc1nc(-c2ccc(F)cc2)c(CC(=O)N(C)CC(=O)Nc2ccc(Br)cc2C)s1	Pf growth 96h inconclusive, Pf growth 48h 5.22µM (no result: Shiga inhibitor, Cycloheximide cs)
Cn1c(SCC(=O)NC2CCCC2)nnc1-c1ccco1	none
CCCCN(C)Cc1cc(=O)oc2ccc3ccccc3c12	none
CCOC(=O)C1=C(C)N=c2s/c(=C\c3cc(OC)c(OC)c(OC)c3)c(=O)n2C1/C=C/c1ccccc1 (stereo not drawn)	Pf growth 96h 2.1µM, Pf growth 48h 15µM
COc1cc(NC(=O)CN2C(=O)NC(c3ccccc3)(c3ccccc3)C2=O)cc(OC)c1	Pf growth 48h inconclusive
O=C(Nc1ccccc1C(=O)N1CCCCC1)c1cccs1	Pf growth 96h 6.6µM
Cc1ccc(C(=O)/C=C/c2ccc(F)cc2)o1	Shiga inhibitor 76, Pf growth 96h inconclusive, Cycloheximide cs 60
Cc1cc(C)n(/N=C/c2cc([N+](=O)[O-])ccc2O)c(=O)c1	Pf growth 96h inconclusive, Pf growth 48h inconclusive
C=C(C)c1cccc(C(C)(C)NC(=O)NCc2cccnc2)c1	Pf growth 96h inconclusive
COc1ccc(N2C(=O)c3ccccc3NC2c2ccc(OC)c(Cn3nnc4ccccc43)c2)cc1 (stereo not drawn)	Pf growth 96h 9.3µM, Pf growth 48h 12µM, Cycloheximide cs 21
Cc1ccccc1S(=O)(=O)Cc1ccc(C(=O)N2CCN(c3ccccc3F)CC2)o1	Pf growth 96h inconclusive, Pf growth 48h inconclusive
CCc1ccc(C(=O)NNC(=O)c2cccc(S(=O)(=O)N3CCN(C)CC3)c2)cc1	Pf growth 48h inconclusive (no result: Shiga inhibitor, Cycloheximide cs)
CCCOC(=O)c1c(NC(=O)/C=C/c2cnn(C)c2C)sc(C(=O)OC)c1C	Pf growth 48h inconclusive
N#CCCN(C(=O)CCl)c1cccc(Cl)c1	Pf growth 96h 5.2µM, Pf growth 48h inconclusive
Cc1ccc(-n2nnnc2SCc2nnc(-c3ccccc3Br)o2)c(C)c1	Pf growth 48h inconclusive (no result: Pf growth 96h)
